Laboratory results taken from PubChem BioAssay (Tox21).
Several values for one entry are separate records, joined by “and”; a condition that tells them apart may be missing. Equal values may be shown once. Records with an inconclusive call do not appear. Activity calls are given as the source filed them. Unless noted, calls follow the shape of the dose curve; as a rule, active = well fitted curve in the direction sought with a large enough effect in the repeat runs; inconclusive = weak or mixed curves; inactive = no such curve, though single readings can be large; an effect the other way counts as inactive or inconclusive.

What was measured:
[1] = qHTS assay to identify aromatase inhibitors - cell viability counter screen (AID 743084); conditions: MCF-7 aro ERE viability, CellTiter-Fluor, 24 h; series mostly up to 70.3 µM;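 also: cells stimulated with testosterone during compound exposure; nearly all actives have a fitted effect of over 55% in size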
[2] = target: Aryl hydrocarbon receptor (Homo sapiens) (UniProt P35869); test: qHTS assay to identify small molecule that activate the aryl hydrocarbon receptor (AhR) signaling pathway (AID 743085); conditions: HepG2 AhR-luc (HG2L7.5c1), luciferase, 24 h; series mostly up to 70.3 µM; also: nearly all actives have a fitted effect of over 15% in size; also: potency is read from the fitted curve at half-maximal effect;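 as to activation: HG2L7.5c1 human HepG2 liver cells with stably integrated DRE-driven firefly reporter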
Chain of Aryl hydrocarbon receptor (Homo sapiens) (P35869 whole entry, looked up): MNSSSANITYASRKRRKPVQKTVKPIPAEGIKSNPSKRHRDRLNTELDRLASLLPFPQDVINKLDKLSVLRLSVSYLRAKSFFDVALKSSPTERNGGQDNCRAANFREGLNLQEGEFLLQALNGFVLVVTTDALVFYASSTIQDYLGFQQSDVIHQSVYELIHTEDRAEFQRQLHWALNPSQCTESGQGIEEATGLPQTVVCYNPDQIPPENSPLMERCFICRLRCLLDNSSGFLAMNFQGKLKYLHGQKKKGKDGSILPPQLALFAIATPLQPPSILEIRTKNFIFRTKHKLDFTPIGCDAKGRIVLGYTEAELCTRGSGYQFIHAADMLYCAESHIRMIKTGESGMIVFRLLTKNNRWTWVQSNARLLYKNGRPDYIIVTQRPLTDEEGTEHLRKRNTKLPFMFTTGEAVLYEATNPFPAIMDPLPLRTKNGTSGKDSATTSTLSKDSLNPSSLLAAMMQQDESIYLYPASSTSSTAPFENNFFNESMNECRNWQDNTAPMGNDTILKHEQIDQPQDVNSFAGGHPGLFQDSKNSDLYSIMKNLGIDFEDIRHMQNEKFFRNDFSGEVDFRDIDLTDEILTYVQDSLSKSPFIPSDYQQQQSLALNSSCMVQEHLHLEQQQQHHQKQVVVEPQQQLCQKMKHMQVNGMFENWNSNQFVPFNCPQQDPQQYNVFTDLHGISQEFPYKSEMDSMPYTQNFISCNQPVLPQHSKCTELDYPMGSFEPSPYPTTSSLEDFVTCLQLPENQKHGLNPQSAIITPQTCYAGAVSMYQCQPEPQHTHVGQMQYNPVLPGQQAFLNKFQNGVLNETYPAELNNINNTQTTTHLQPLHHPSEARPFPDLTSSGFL
Summary of the method: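 AhR agonist activity is inferred from enhanced light output of a DRE-controlled firefly luciferase reporter in HepG2 cells, measured with ONE-Glo following 24 h treatment at 37C.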

[3] = qHTS assay to identify small molecule that activate the aryl hydrocarbon receptor (AhR) signaling pathway - cell viability counter screen (AID 743086); conditions: HepG2-AhR-luc viability, CellTiter-Fluor, 24 h; series mostly up to 70.3 µM;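 also: HepG2 liver cells carrying the AhR DRE luciferase reporter; nearly all actives have a fitted effect of over 45% in size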
Summary of the method: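 HepG2-AhR-luc (HG2L7.5c1) cells, 4000/well, treated 24 h at 37 C with compound; viability measured as CellTiter-Fluor fluorescence after 30 min in the same wells as the luciferase read.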

[4] = target: Peroxisome proliferator-activated receptor gamma (Homo sapiens) (UniProt P37231); test: qHTS assay to identify small molecule agonists of the peroxisome proliferator-activated receptor gamma (PPARg) signaling pathway (AID 743094; active = well fitted activation curve with a large enough effect in the signal ratio in the repeat runs, not every such curve was filed as active; the % refers to the signal ratio); conditions: HEK293H PPARg-UAS-bla, beta-lactamase FRET ratio, 17 h; series mostly up to 57 µM
Chain of Peroxisome proliferator-activated receptor gamma (Homo sapiens) (P37231 whole entry, looked up): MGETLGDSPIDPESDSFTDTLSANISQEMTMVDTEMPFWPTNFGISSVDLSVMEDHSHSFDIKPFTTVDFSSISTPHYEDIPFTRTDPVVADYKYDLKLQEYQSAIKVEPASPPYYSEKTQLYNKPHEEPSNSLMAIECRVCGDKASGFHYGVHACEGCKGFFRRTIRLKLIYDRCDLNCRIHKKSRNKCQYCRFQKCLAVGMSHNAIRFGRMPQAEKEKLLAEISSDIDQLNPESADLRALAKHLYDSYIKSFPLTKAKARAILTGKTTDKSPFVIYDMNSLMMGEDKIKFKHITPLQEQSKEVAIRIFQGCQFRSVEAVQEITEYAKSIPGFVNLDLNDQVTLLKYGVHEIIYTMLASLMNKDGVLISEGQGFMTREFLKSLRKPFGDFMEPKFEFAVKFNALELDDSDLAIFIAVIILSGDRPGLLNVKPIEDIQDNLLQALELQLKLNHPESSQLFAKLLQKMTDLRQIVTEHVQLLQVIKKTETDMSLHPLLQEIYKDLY
Summary of the method: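 Beta-lactamase FRET fluorescence was the read-out after a 1 h room-temperature substrate step, following 17 h compound treatment at 37C of HEK293H cells expressing a UAS-driven bla reporter responsive to PPARg.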

[5] = qHTS assay to identify small molecule antagonists of the peroxisome proliferator-activated receptor gamma (PPARg) signaling pathway - cell viability counter screen (AID 743194); conditions: PPARg-bla HEK293H viability, CellTiter-Glo luminescence, 17 h; Potency: co-treated with 50 nM rosiglitazone; series mostly up to 62.6 µM; also: nearly all actives have a fitted effect of over 55% in size; also: potency is read from the fitted curve at half-maximal effect
Summary of the method: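 Cytotoxicity counter screen in PPARg-bla HEK293H cells, same wells as reporter assay. Compounds plus 50 nM rosiglitazone (final) for 17 h at 37 C, then viability read by CellTiter-Glo luminescence.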

[6] = qHTS assay for small molecule agonists of the antioxidant response element (ARE) signaling pathway - cell viability counter screen (AID 743203; calls by dose curve; also: nearly all actives have a fitted effect of over 55% in size; also: potency is read from the fitted curve at half-maximal effect); conditions: ARE-bla HepG2 viability, CellTiter-Glo luminescence, 16 h; series mostly up to 73.3 µM
Summary of the method: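 HepG2 cells carrying ARE-driven beta-lactamase; 2,000 cells/well; 5 hrs plating; compound pinned from DMSO; 16 hrs 37C/5% CO2; CellTiter-Glo added; 30 min RT; luminescence.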

[7] = qHTS assay for small molecule activators of the heat shock response signaling pathway - cell viability counter screen (AID 743209); conditions: HSE-bla HeLa viability, CellTiter-Glo luminescence, 5 h; series mostly up to 62.6 µM; also: nearly all actives have a fitted effect of over 50% in size; also: potency is read from the fitted curve at half-maximal effect
Summary of the method: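 Luminescence from CellTiter-Glo, added after the beta-lactamase FRET read, gave the viability signal. Cells were HSE-bla HeLa treated with DMSO-dissolved compounds for 5 h at 37 C following overnight plating.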

[8] = qHTS assay to identify small molecule antagonists of the peroxisome proliferator-activated receptor delta (PPARd) signaling pathway - cell viability counter screen (AID 743213); conditions: PPARd-bla HEK293H viability, CellTiter-Glo luminescence, 17 h; series mostly up to 62 µM; also: nearly all actives have a fitted effect of over 50% in size
Summary of the method: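 HEK293H PPARd UAS-bla cells, 5 h pre-incubation, compound + L165041 300 nM final, 17 h 37 C; B/G FRET substrate 2 h RT; then CellTiter-Glo 30 min RT, luminescence.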

[9] = qHTS assay to identify small molecule antagonists of the farnesoid-X-receptor (FXR) signaling pathway - cell viability counter screen (AID 743221; active = well fitted cell-killing curve with a large enough effect in the repeat runs, not every such curve was filed as active; also: nearly all actives have a fitted effect of over 50% in size; also: potency is read from the fitted curve at half-maximal effect); conditions: FXR-bla HEK293T viability, CellTiter-Glo luminescence, 16 h; series mostly up to 62.6 µM
Summary of the method: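 After a 5 h settling period, FXR-bla HEK 293T cells receive compound and chenodeoxycholic acid (50 uM final) and incubate 16 h at 37 C; CellTiter-Glo luminescence, read after 30 min at room temperature, reports cell viability.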

[10] = qHTS assay for small molecule agonists of the antioxidant response element (ARE) signaling pathway (AID 743202; active = well fitted activation curve with a large enough effect in the signal ratio in the repeat runs, not every such curve was filed as active; the % refers to the signal ratio); conditions: HepG2 ARE-bla reporter, beta-lactamase FRET, 16 h; series mostly up to 73.3 µM
Summary of the method: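 ARE-bla HepG2 cells (beta-lactamase reporter under the antioxidant response element), plated 5 hours, then exposed to compounds 16 hours at 37 C. LiveBLAzer B/G FRET substrate added for 2 hours at room temperature; fluorescence intensity read.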

[11] = qHTS assay for small molecule activators of the heat shock response signaling pathway (AID 743210; active = well fitted activation curve with a large enough effect in the signal ratio in the repeat runs, with a control signal flat, not every such curve was filed as active; the % refers to the signal ratio); conditions: HeLa HSE-bla reporter, beta-lactamase ratio, 5 h; series mostly up to 62.6 µM
Summary of the method: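 HSE-bla HeLa cells (beta-lactamase reporter under heat shock response elements), plated overnight, then exposed to compounds 5 h at 37 C; LiveBLAzer B/G FRET substrate added, 2.5 h at room temperature, fluorescence intensity read.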

[12] = qHTS assay to identify small molecule agonists of the peroxisome proliferator-activated receptor delta (PPARd) signaling pathway - cell viability counter screen (AID 743211); conditions: PPARd-bla HEK293H viability, CellTiter-Glo luminescence, 17 h; series mostly up to 62.6 µM; also: nearly all actives have a fitted effect of over 55% in size
Summary of the method: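 qHTS cell viability: PPARd-bla HEK293H; 17 h cpd, 37C; CellTiter-Glo, luminescence at 30 min RT.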

[13] = target: Peroxisome proliferator-activated receptor delta (Homo sapiens) (UniProt Q03181); test: qHTS assay to identify small molecule agonists of the peroxisome proliferator-activated receptor delta (PPARd) signaling pathway (AID 743212; calls by dose curve); conditions: HEK293H PPARd-UAS-bla, beta-lactamase FRET ratio, 17 h; series mostly up to 62.6 µM
Chain of Peroxisome proliferator-activated receptor delta (Homo sapiens) (Q03181 whole entry, looked up): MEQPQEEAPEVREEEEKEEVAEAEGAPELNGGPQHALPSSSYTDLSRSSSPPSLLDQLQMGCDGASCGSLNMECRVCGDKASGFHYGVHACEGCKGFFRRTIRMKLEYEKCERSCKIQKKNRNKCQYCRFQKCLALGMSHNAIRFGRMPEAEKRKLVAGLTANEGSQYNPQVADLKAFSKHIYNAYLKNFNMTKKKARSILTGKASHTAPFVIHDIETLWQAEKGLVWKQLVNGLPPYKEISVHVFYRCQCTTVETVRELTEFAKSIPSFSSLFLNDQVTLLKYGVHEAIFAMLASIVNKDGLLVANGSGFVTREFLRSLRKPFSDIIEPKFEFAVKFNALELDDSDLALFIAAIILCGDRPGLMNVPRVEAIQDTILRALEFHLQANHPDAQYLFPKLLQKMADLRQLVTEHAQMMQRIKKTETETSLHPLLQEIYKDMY
Summary of the method: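 GeneBLAzer UAS-bla HEK293H cells carrying a PPARδ construct were exposed to compounds at 37 °C. Beta-lactamase activity was read by FRET fluorescence after 2 h at room temperature with LiveBLAzer B/G substrate.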

[14] = qHTS assay to identify small molecule agonists of the farnesoid-X-receptor (FXR) signaling pathway - cell viability counter screen (AID 743218); conditions: FXR-bla HEK293T viability, CellTiter-Glo luminescence, 16 h; series mostly up to 62.6 µM; also: nearly all actives have a fitted effect of over 45% in size
Summary of the method: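 HEK 293T FXR-bla cells; 5 h pre-incubation, 16 h compound exposure at 37 C; LiveBLAzer substrate 2 h RT, then CellTiter-Glo 30 min RT, luminescence.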

[15] = target: Vitamin D3 receptor (Homo sapiens) (UniProt P11473); test: qHTS assay to identify small molecule agonists of the vitamin D receptor (VDR) signaling pathway (AID 743222; calls by dose curve); conditions: HEK293T VDR-UAS-bla, beta-lactamase FRET ratio, 16 h; series mostly up to 63.5 µM
Chain of Vitamin D3 receptor (Homo sapiens) (P11473 whole entry, looked up): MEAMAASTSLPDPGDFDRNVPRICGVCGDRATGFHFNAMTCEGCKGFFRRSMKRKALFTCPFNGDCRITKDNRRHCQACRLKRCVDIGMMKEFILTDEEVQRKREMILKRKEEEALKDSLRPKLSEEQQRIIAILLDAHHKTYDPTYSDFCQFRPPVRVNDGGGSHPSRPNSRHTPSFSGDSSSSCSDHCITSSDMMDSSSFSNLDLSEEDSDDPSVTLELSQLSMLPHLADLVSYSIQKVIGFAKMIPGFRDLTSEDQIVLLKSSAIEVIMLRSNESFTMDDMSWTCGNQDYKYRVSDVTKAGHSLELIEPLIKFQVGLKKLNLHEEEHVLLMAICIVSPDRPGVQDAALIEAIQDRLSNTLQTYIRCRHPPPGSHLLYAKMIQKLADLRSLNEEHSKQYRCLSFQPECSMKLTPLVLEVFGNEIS
Summary of the method: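 VDR-bla cells, 2,000/well; 4 h preincubation 37C; cpd (DMSO) 16 h; LiveBLAzer B/G substrate 2 h RT; fluorescence intensity read.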

[16] = target: Peroxisome proliferator-activated receptor delta (Homo sapiens) (UniProt Q03181); test: qHTS assay to identify small molecule antagonists of the peroxisome proliferator-activated receptor delta (PPARd) signaling pathway (AID 743215; active = well fitted inhibition curve with a large enough effect in the signal ratio in the repeat runs, not every such curve was filed as active; the % refers to the signal ratio;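 also: cells stimulated with agonist L165041 at 300 nM final during compound exposure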); conditions: HEK293H PPARd-UAS-bla, beta-lactamase FRET ratio, antagonist, 17 h; series mostly up to 62 µM
Summary of the method: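 Read-out is beta-lactamase FRET fluorescence, measured 2 h after substrate addition at room temperature. Beforehand, UAS-bla HEK293H cells carrying the PPARd reporter were exposed to compounds with L165041 at 300 nM final for 17 h at 37 C.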

[17] = target: Bile acid receptor (Homo sapiens) (UniProt Q96RI1); test: qHTS assay to identify small molecule antagonists of the farnesoid-X-receptor (FXR) signaling pathway (AID 743217; active = well fitted inhibition curve with a large enough effect in the signal ratio in the repeat runs, not every such curve was filed as active; the % refers to the signal ratio); conditions: HEK293T FXR-UAS-bla, beta-lactamase ratio, CDCA-stimulated, 16 h; series mostly up to 62.6 µM
Chain of Bile acid receptor (Homo sapiens) (Q96RI1 whole entry, looked up): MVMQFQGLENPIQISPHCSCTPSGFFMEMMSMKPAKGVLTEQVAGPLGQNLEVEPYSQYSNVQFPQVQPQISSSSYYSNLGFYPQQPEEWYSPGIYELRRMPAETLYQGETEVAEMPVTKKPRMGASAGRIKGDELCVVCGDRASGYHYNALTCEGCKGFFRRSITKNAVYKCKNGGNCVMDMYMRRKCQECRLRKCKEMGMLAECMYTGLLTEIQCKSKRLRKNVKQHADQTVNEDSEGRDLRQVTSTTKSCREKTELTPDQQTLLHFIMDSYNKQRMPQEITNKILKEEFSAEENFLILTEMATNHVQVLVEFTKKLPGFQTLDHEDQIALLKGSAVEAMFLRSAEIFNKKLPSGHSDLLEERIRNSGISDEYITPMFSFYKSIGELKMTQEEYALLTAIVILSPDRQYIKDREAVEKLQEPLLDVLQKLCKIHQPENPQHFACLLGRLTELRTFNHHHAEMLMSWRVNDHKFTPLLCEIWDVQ
Summary of the method: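 HEK 293T FXR-UAS-bla, 5000 cells/well; compound + CDCA 50 uM final; 16 h, 37 °C; B/G FRET substrate 2 h RT; fluorescence.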

[18] = target: Bile acid receptor (Homo sapiens) (UniProt Q96RI1); test: qHTS assay to identify small molecule agonists of the farnesoid-X-receptor (FXR) signaling pathway (AID 743220; active = well fitted activation curve with a large enough effect in the signal ratio in the repeat runs, not every such curve was filed as active; the % refers to the signal ratio); conditions: HEK293T FXR-UAS-bla, beta-lactamase FRET ratio, 16 h; series mostly up to 62.6 µM
Summary of the method: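 Beta-lactamase reporter under UAS control in GeneBLAzer FXR HEK 293T cells (5000/well) measured with LiveBLAzer FRET substrate after 2 h at room temperature. Compound exposure lasted 16 h at 37C.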

[19] = target: Peroxisome proliferator-activated receptor gamma (Homo sapiens) (UniProt P37231); test: qHTS assay to identify small molecule antagonists of the peroxisome proliferator-activated receptor gamma (PPARg) signaling pathway (AID 743191; calls by dose curve; also: nearly all actives have a fitted effect of over 30% in size); conditions: HEK293H PPARg-UAS-bla, beta-lactamase ratio, antagonist, 17 h; series mostly up to 62.6 µM
Summary of the method: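 GeneBLAzer PPARg UAS-bla HEK293H cells, 5 h post-plating, exposed to compounds 17 h at 37C. LiveBLAzer B/G FRET substrate added for 1 h at room temperature; beta-lactamase reporter read by fluorescence intensity.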

[20] = target: Vitamin D3 receptor (Homo sapiens) (UniProt P11473); test: qHTS assay to identify small molecule antagonists of the vitamin D receptor (VDR) signaling pathway (AID 743223; active = well fitted inhibition curve with a large enough effect in the signal ratio in the repeat runs, not every such curve was filed as active; the % refers to the signal ratio); conditions: VDR-UAS-bla HEK293T, beta-lactamase FRET ratio, 16 h; series mostly up to 61 µM
Summary of the method: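 Reporter line VDR-bla; stimulus 1alpha,25-(OH)2 vitamin D3, 3 nM final; compound co-addition, 16 h 37C/5% CO2; LiveBLAzer B/G substrate 2 h RT; fluorescence intensity.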

Measured: Potency

NS(=O)(=O)C(F)(F)C(F)(F)C(F)(F)C(F)(F)C(F)(F)C(F)(F)C(F)(F)C(F)(F)F
inactive: [1] | [2] | [3] | [4] | [8]
active: [5] 43.6 µM | [6] 68.6 µM | [7] 49 µM | [9] 27.5 µM

Brc1ccc(Oc2ccccc2)cc1
not listed: [8] | [16] | [17] | [18] | [19] | [20]
inactive: all other assays above

O=Cc1ccc(Cl)cc1Cl
not listed: [9] | [12] | [17] | [18] | [19] | [20]
inactive: all other assays above

O=Cc1ccc2c(c1)OCO2
not listed: [11] | [14] | [19] | [20]
inactive: all other assays above

CC(=O)[C@H]1CC[C@H]2[C@@H]3CC[C@H]4C[C@](C)(O)CC[C@]4(C)[C@H]3CC[C@]12C
not listed: [6] | [8] | [10] | [15] | [17] | [18] | [19] | [20]
inactive: all other assays above

O=NN1CCNCC1
not listed: [4] | [7] | [8] | [11] | [14] | [17] | [18]
inactive: all other assays above

C#CCOC(C(=O)OCCN(C)C)(c1ccccc1)c1ccccc1
not listed: [4] | [17] | [18] | [20]
inactive: all other assays above

C=CC(=O)OC(C)(C)C
not listed: [4] | [17] | [18] | [20]
inactive: all other assays above

CCOP(O)OCC
not listed: [17] | [18] | [19] | [20]
inactive: all other assays above

Cc1ccc2ccccc2c1
not listed: [6] | [10] | [15] | [19] | [20]
inactive: all other assays above

O=C(O)COc1ccc(Cl)cc1
not listed: [8] | [10] | [17] | [18] | [19] | [20]
inactive: all other assays above

O=C(NC(=O)c1c(F)cccc1F)Nc1ccc(OC(F)(F)C(F)OC(F)(F)F)c(Cl)c1 (stereo unspecified)
not listed: [10] | [11] | [13] | [17] | [18] | [19]
inactive: all other assays above

CCOc1ccc(C(C)(C)COCc2cccc(Oc3ccccc3)c2)cc1
not listed: [10] | [14] | [19] | [20]
inactive: all other assays above

CCC(Cl)CCl (stereo unspecified)
not listed: [4] | [8] | [17] | [18] | [20]
inactive: all other assays above

CC(=O)CCC(C)=O
not listed: [6] | [7] | [9] | [16] | [17] | [18] | [19]
inactive: all other assays above

CCCC(=O)Cl
not listed: [8] | [10] | [16] | [19]
inactive: all other assays above

CC(Cl)Cl
not listed: [9] | [10] | [19]
inactive: all other assays above

CC/C(=N\OC/C=C/Cl)C1=C(O)CC(C2CCOCC2)CC1=O (stereo unspecified)
not listed: [6] | [13] | [17] | [18] | [19] | [20]
inactive: all other assays above

CCOP(=S)(OCC)Oc1nc(Cl)c(Cl)cc1Cl
active: [2] 27.4 µM and 10.9 µM
not listed: [10] | [12] | [14] | [19]
inactive: all other assays above
